# Measured values taken from PubChem BioAssay (NCI).
# The panel holds about 83,000 compounds, 20% with a hit somewhere; the sample as a whole holds those more often.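 Treatment: one concentration, 48 hours, 96-well format. Scoring: percent growth, with anything below 10 considered active.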 A number with no mark means an inactive call. Activity calls are given as the source filed them.
# What was measured:
# Assay in all cases: NCI-60 one-dose screen, 48 h (100 = growth as untreated, 0 = no growth, -100 = all killed)
# Details in all cases: 10 µM unless noted
# NCI-H23 lung = system: NCI-H23 lung
# NCI-H226 lung = system: NCI-H226 lung
# NCI-H322M lung = system: NCI-H322M lung
# HOP-62 NSCLC = system: HOP-62 NSCLC
# NCI-H460 lung = system: NCI-H460 lung
# HOP-92 NSCLC = system: HOP-92 NSCLC
# NCI-H522 lung = system: NCI-H522 lung
# A549/ATCC NSCLC = system: A549/ATCC NSCLC
# 786-0 renal = system: 786-0 renal
# COLO 205 colon = system: COLO 205 colon
Compound,growth (NCI-H23 lung),growth (NCI-H226 lung),growth (NCI-H322M lung),growth (HOP-62 NSCLC),growth (NCI-H460 lung),growth (HOP-92 NSCLC),growth (NCI-H522 lung),growth (A549/ATCC NSCLC),growth (786-0 renal),growth (COLO 205 colon)
COc1cc2cc(Oc3ccc(NC(=O)c4cccc(C(F)(F)F)c4)cc3)c(C)nc2cc1OCCN(C)C,90.4%,95.5%,104%,97.9%,47.1%,62%,99.9%,89.2%,60.1%,95.8%
Oc1ccc(CSc2nnc(-c3ccc(Oc4ccccc4)cc3)o2)c2cccnc12,31.3%,71.8%,36.7%,9.54% (active),3.07% (active),33.7%,40.1%,9.22% (active),-11.5% (active),78.2%
CC(=O)Nc1ccc(NC(=O)Nc2cccc(-c3nc(-c4ccc(NC(=O)c5cccs5)cc4Cl)no3)c2)cc1C(F)(F)F,-60.2% (active),-41.2% (active),-8.96% (active),-74.8% (active),-59.4% (active),-46.8% (active),-39.6% (active),-27.1% (active),-43.4% (active),-64.4% (active)
C(=C(\C1=NCCN1)n1cnc2ccccc21)/c1ccc2ccccc2c1,65.4%,62.6%,73.2%,79.4%,86.5%,-2.7% (active),14.7%,86%,74.6%,77.1%
COc1cc2cc(Oc3ccc(NC(=O)Nc4cccc(C(F)(F)F)c4)cc3)c(C)nc2cc1OCCN(C)C,91.2%,104%,117%,105%,99.9%,74.7%,102%,96.7%,88.7%,98.5%
COc1ccc(-c2ccnc3c(C#N)c(Nc4ccccc4)nn23)cc1OC,93%,62.6%,91.2%,86.5%,92.8%,-0.0748% (active),81.4%,85.4%,85.7%,97.1%
O=C(CSc1nnc(-c2ccc(Cl)cc2)n1-c1ccccc1)Nc1ccc(F)cc1,82.3%,96.1%,80.3%,75.2%,40.8%,99.2%,71.8%,57.3%,68.1%,96.6%
COc1cc2oc(-c3cccc(NC(=O)c4cc(NC(=O)[C@H](C)NC(=O)OC(C)(C)C)ccc4C)c3)cc(=O)c2c(OC)c1OC,63.8%,80.6%,86.2%,84.5%,61.5%,-0.546% (active),72.2%,80.5%,77.5%,67.7%
CCOC(=O)C1=C(C)Nc2nnc(Nc3ccccc3)n2C1c1ccccc1 (stereo not given),72.4%,86.7%,91.2%,81.8%,-28.3% (active),82.4%,79.2%,48.9%,75.5%,88.9%
Cc1ccc(/C=C/CC(=O)Nc2ccc(C(=O)Nc3ccc(F)cc3N)nc2)cn1,45.7%,50.3%,52.7%,51.1%,45.6%,-3.93% (active),2.35% (active),43.8%,51.4%,25%
CCN1C(=O)N(CC)C2SC(N/N=C/c3ccc(OC)cc3)=NC21 (stereo not given),24.6%,51.2%,42.1%,48%,2.55% (active),36.4%,17.1%,23.9%,19.6%,2.66% (active)
N#Cc1ccc(S(=O)(=O)Nc2ccc(-c3cnc(N)[nH]3)cc2)cc1,99.1%,96.4%,97.4%,105%,103%,100%,94%,98.4%,100%,105%
C#C[C@]1(O)CC[C@H]2[C@@H]3CC=C4c5sc(-c6ccccn6)nc5CC[C@]4(C)[C@H]3CC[C@@]21C,81.2%,94.4%,90.6%,77.5%,75.9%,110%,91.6%,85.7%,24.5%,90.9%
Cc1cccc(NC(c2cc3cccc4ccc5cccc2c5c43)c2nnnn2C(C)(C)C)c1C (stereo not given),82.2%,31.9%,86.4%,86.5%,93.4%,90.2%,77.3%,92.7%,97.6%,102%
COc1cc(O)c2c(c1)[C@H]1O[C@@H]1C[C@H](O)[C@H](O)C(=O)/C=C\C[C@H](C)OC2=O,25.7%,37.9%,85.7%,68.7%,68.1%,-8.48% (active),4.82% (active),72.3%,66%,9.13% (active)
COc1ccc(C2CC(c3ccc(Nc4nc(NCCO)nc(Nc5ccc(Cl)cc5)n4)cc3)=Nc3c(N)nc(N)nc3N2)cc1 (stereo not given),57.8%,88.7%,93.2%,37.4%,63%,74.6%,56.1%,95.1%,71%,92.1%
Nc1nc(-c2cccc([N+](=O)[O-])c2)c(N=Nc2cccc(Cl)c2)s1,45.5%,58.5%,75.1%,46.3%,49.5%,-13.7% (active),26%,48.7%,47.3%,48.1%
Cn1nc(Nc2ccccc2)c(C(=O)NN)c1N,100%,92.5%,97%,99.8%,107%,111%,96.9%,98.3%,109%,104%
C=CCn1c(SCC(=O)Nc2cccc(C(=O)/C=C/c3cc(OC)c(OC)c(OC)c3)c2)nc2ccccc2c1=O,24.4%,75.8%,67.1%,45.8%,16.8%,48.4%,39.2%,80.2%,43.7%,108%
C=C(C)[C@@H]1CC[C@]2(COS(C)(=O)=O)CC[C@]3(C)[C@H](CC[C@@H]4[C@@]5(C)CCCNC(C)(C)[C@@H]5CC[C@]43C)[C@@H]12,82%,86.5%,94.7%,101%,13.5%,76.4%,85.4%,54.2%,91.5%,0.735% (active)
C#CCOc1ccc(C(Nc2ccc(OC)cc2)c2nnnn2C2CCCCC2)cc1 (stereo not given),99.8%,101%,97.3%,98.9%,103%,93.9%,89.3%,92.2%,95.5%,106%
CCc1ccc(NC(=O)N[C@@H](Cc2cc(F)cc(F)c2)C(=O)N[C@@H]2C(=O)N3CCC[C@H]3C(=O)N3CCO[C@H](C)[C@H]3C(=O)N[C@@H](CO)C(=O)N3C[C@H](C)C[C@H]3C(=O)O[C@H]2C)c(F)c1,35.4%,4.36% (active),50.8%,32.6%,16.3%,-1.76% (active),17.5%,26.9%,39.8%,-42.7% (active)
COc1ccc(Cn2cc3c(c2-c2cc(OC)c(OC)c(OC)c2)CCCc2cnoc2-3)cc1N,47.1%,66.9%,46.3%,51.1%,11.5%,65.3%,12.5%,43%,38.1%,12.7%
COc1ccc(-c2ccc3c4c(cccc24)C(=O)N(N2C(=O)c4cccc5cccc(c45)C2=O)C3=O)cc1,96.1%,101%,102%,92.7%,102%,75.6%,97.1%,107%,99.2%,103%
O=C(Nc1cc(Cl)cc(Cl)c1)Nc1ccc2oc(=O)ccc2c1,-6.33% (active),32.7%,21.9%,40.5%,1.17% (active),-26.6% (active),6.05% (active),16.2%,23.9%,-10.9% (active)
O=C(COc1ccc(/C=C2\SC(=O)NC2=O)cc1)Nc1ccc(C(=O)/C=C/c2cc3ccccc3nc2Cl)cc1,65.3%,74.9%,97.8%,103%,86%,88.2%,65.8%,78.6%,83.6%,96.3%
